# Rows were chosen to be rich in hits. Some 6.9% of all compounds tested hit in one or more screens of this group.
# IL-1B inflam inh = qHTS for Inhibitors of Inflammasome Signaling: IL-1-beta AlphaLISA Primary Screen; activity change, % at 57.5 µM; THP-1 LPS/ATP IL-1B secretion, AlphaLISA, 16 h; active compounds read low; hit rate 4.7% among 360,000; in the data active = activity change below about -50%; inconclusive = mostly about -30% to -49%; also: % is scaled to controls: 0 for no effect and ±100 for the full control effect
#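 THP-1 cells pretreated 1 hr with compounds (up to 57.5 uM final), then stimulated with LPS (250 ng/mL final) plus ATP (1.25 mM final); secreted IL-1B measured by AlphaLISA after 16 hr, decreased signal indicating inhibition.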
# Giardia kill = Small Molecules that selectively kill Giardia lamblia: qHTS; hit rate 0.15% among 340,000; Giardia lamblia trophozoite viability; AID 540267, 2011; activity change, % at 7.66 µM, hits read low; in the data active = activity change below about -80%; inconclusive = between about -30% and that limit;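 also: parasites exposed to compound for two days anaerobically before the ATP read; % is scaled to controls: 0 for no effect and ±100 for the full control effect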
#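 Luminescence from cellular ATP indicates surviving trophozoites (100 cells/well) following 48 hrs anaerobic compound treatment at 37 deg C; signal develops 15-30 min at room temperature.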
# SW480 rereplic = A quantitative high throughput screen for small molecules that induce DNA re-replication in SW480 colon adenocarcinoma cells | AID 624297, 2012 | SW480 DNA re-replication, Hoechst DNA content imaging, 48 h | hit rate 1.8% among 340,000 | Potency, µM (series often up to 46.1 µM), without a hit: at the top dose re-replication activation, actives largely listed as activators; also: potency is read from the fitted curve at half-maximal effect; % of control where 0% means no effect; nearly all actives have a fitted effect of over 55% in size
#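 250 cells/well; 23 nL cpd via pin tool; 48 hr, 37 C, 5% CO2; Hoechst 40 min; imager read of total nuclear intensity, ex 405/em 500-530 nm.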
# MCF10A rereplic = A quantitative high throughput screen for small molecules that induce DNA re-replication in MCF 10a normal breast cells; MCF 10A DNA re-replication, Hoechst nuclear intensity, 48 h; Potency, µM (doses to about 46.1 µM), for the others: top-dose activity, positive = re-replication, hits mostly activators; AID 624296, 2012; hit rate 2.9% among 350,000; also: potency is read from the fitted curve at half-maximal effect; % of control where 0% means no effect; nearly all actives have a fitted effect of over 50% in size
# Vif-A3G inh = qHTS for Inhibitors of Vif-A3G Interactions: qHTS | DNA dC->dU-editing enzyme APOBEC-3G (Homo sapiens), Q9HC16 | HeLa A3G-eYFP + Vif (tagged APOBEC3G with the HIV-1 protein that degrades it), YFP fluorescence, overnight | Potency, µM (titrated, usually from 46.1 µM), inactives show at the highest dose activity, negative = active, actives largely listed as inhibitors | hit rate 0.076% among 410,000 | AID 602310, 2012; also: potency is read from the fitted curve at half-maximal effect; % is scaled to controls: 0 for no effect and ±100 for the full control effect; nearly all actives have a fitted effect of over 60% in size
# Target sequence (Q9HC16 whole entry, looked up): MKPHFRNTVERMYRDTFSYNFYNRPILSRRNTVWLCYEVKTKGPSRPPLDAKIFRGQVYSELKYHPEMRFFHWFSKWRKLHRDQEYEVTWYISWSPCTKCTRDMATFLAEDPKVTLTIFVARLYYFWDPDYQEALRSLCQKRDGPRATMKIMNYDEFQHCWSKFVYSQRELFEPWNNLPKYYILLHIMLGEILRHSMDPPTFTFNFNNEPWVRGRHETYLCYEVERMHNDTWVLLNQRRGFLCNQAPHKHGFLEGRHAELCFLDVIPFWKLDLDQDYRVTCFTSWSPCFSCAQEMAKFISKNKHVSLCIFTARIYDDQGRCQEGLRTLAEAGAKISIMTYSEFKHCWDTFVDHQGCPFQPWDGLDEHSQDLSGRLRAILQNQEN
#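 HeLa cells stably expressing Vif and C-terminally eYFP-tagged A3G, seeded overnight at 37 deg C, then exposed to compound by pintool overnight at 37 deg C. Rise in yellow fluorescence (Ex 488/Em 500-530, Acumen) marks blocked Vif-driven A3G degradation.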
# Vif-APOBEC3F blk = qHTS for Inhibitors of Vif-A3F Interactions: qHTS; HeLa A3F-eYFP + Vif (tagged APOBEC3F with the HIV-1 protein that degrades it), YFP fluorescence increase; Potency, µM (highest dose often 46.1 µM), for inactives: at the highest dose activity, negative = active; hit rate 0.2% among 390,000; AID 602313, 2012; also: potency is read from the fitted curve at half-maximal effect; % of control where 0% means no effect; nearly all actives have a fitted effect of over 65% in size
#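 HeLa cells stably expressing A3F-eYFP plus Vif, plated and incubated overnight at 37 deg C, then exposed to compounds overnight at 37 deg C. Blocked degradation read as raised yellow fluorescence (Ex 488/Em 500-530).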
# Numbers without * were called inactive; u = inconclusive; x = no result given; [ ] = remark or other dose. Unless noted, calls follow the shape of the dose curve; as a rule, active = well fitted curve in the direction sought with a large enough effect; inconclusive = small, poorly fitted or top-dose-only effect, or another doubt; inactive = no such curve, though single readings can be large; an effect the other way counts as inactive or inconclusive.
SMILES,IL-1B inflam inh,Giardia kill,SW480 rereplic,MCF10A rereplic,Vif-A3G inh,Vif-APOBEC3F blk
CCc1cc2c(=O)[nH]c(CC(N)=O)nc2s1,-65.8*,33.0,2.4%,6.8%,3.3%,-0.5%
CCOc1ccc(NC(=O)N2CC=C(c3c[nH]c4ccccc34)CC2)cc1,x,x,x,x,u,28.2µM*
Cc1ccc(CNC(=O)CN2C(=O)NC(C)(c3ccc(Cl)cc3)C2=O)cc1 (configuration not stated),-51.8*,6.0,6.9%,1.5%,-2.8%,20.9%
Cc1cccc(-c2nc(CSCC(=O)N3CCN(c4cccc(C)c4C)CC3)c(C)o2)c1,x,x,x,x,3.2%,0.5%
Cc1ccc2ncc3c(-c4ccccc4)nn(CC(=O)NC4CCCCC4)c3c2c1,x,x,x,x,1.6%,-13.7%
COC(=O)c1cnn(-c2ccc(Cl)cc2)c1/C=N/NC(N)=S,-95.0*,-18.3,-8.6%,-0.1%,-1.7%,6.2%
COc1ccc(/C=C2\SC(=S)N(CCCC(=O)Nc3ccc(O)cc3)C2=O)cc1,-58.8*,11.9,u,23.2%,-17.5%,u
COc1cc2cc(C(=O)N/N=C/c3ccccc3Cl)[nH]c2cc1OC,-57.8*,-11.7,u,u,-9.2%,2.7%
Cc1ccc(SC[C@H](C)CN2CC[C@H](O)CCC2=O)cc1,x,x,x,x,1.1%,x
NS(=O)(=O)c1ccc(Cl)c(C(=O)Nc2ccccc2[N+](=O)[O-])c1,-56.3*,-1.5,-2.8%,u,-2.7%,6.7%
Cc1cccc(N2CCN(C(=O)CCc3c(C)nc4ncnn4c3C)CC2)c1C,x,x,x,x,0.5%,-2.7%
Cc1ccc(C(=O)c2cc([N+](=O)[O-])ccc2N2CCCCC2)cc1,6.9,-10.8,0.581µM*,u,-37.4%,u
Cc1[nH]c(N=Nc2ccccc2)nc1N=Nc1ccccc1,97.8,-13.2,7.31µM*,u,-7.8%,-5.1%
COc1ccc(-n2nc([N+](=O)[O-])c(=NCCc3ccc(Cl)cc3)n2O)cc1,-28.3,-84.1*,1.4%,-4.4%,-5.2%,-12.4%
CC(C)(C)OC(=O)N1CCC(c2c(C(=O)NCCN3CCC(Cc4ccccc4)CC3)cnn2-c2cccc(Cl)c2)CC1,x,x,x,x,-0.9%,5.1%
Cn1cccc1-c1nc2ccccc2n1Cc1ccccc1,-20.8,-19.6,6.2%,11.2µM*,-0.7%,7.7%
Cc1cccc(NS(=O)(=O)c2ccc3oc(=O)c4ncn(C)c4c3c2)c1C,x,x,x,x,2.7%,-4.2%
COC(=O)c1ccccc1NC(=S)NC(NC(=O)c1ccccc1[N+](=O)[O-])C(Cl)(Cl)Cl (configuration not stated),39.9,-4.4,-1.1%,0.9%,1.4%,x
COc1ccc(OC)c(-c2csc(NC(=O)C3CSC4(C)CCC(=O)N34)n2)c1 (configuration not stated),-54.8*,0.0,u,10.4%,-7.5%,-3.1%
Cc1ccccc1Sc1ncnc2onc(C)c12,-52.3*,9.0,-8.4%,u,-10.9%,-10.9%
Oc1c(Br)cc(C=Nc2ccc3nc(-c4ccccc4)[nH]c3c2)c(O)c1Br,31.5,-13.6,u,20.6µM*,-12.4%,-16.0%
CN(C)c1ccc(/C=N\Nc2ccc([N+](=O)[O-])cc2[N+](=O)[O-])cc1Br,x,x,x,x,2.2%,x
Cc1[nH]c(-c2ccc(F)cc2)cc1C(=O)N1CCN(c2cccc(Cl)c2)CC1,-87.3*,1.9,u,9.2µM*,-1.0%,-24.4%
CC1CCN(C(=O)CSc2nc(-c3ccccc3)no2)CC1,x,x,x,x,0.7%,2.6%
COc1ccc2[nH]c3c(c2c1)CCN1C(=O)C(CC(=O)NCc2ccc(OC)c(OC)c2)C[C@H](C(=O)N(C(C)C)C(C)C)[C@@]31C (some centres not stated),-9.4,30.7,-1.2%,u,1.1%,10.5%
SMILES,IL-1B inflam inh,Giardia kill,SW480 rereplic,MCF10A rereplic,Vif-A3G inh,Vif-APOBEC3F blk
CC(C)(C)n1ncc2c(=O)n(Cc3cccc(C(F)(F)F)c3Cl)cnc21,x,x,x,x,-2.1%,x
CCC(C(=O)O)N1C(=O)/C(=C/C(C)=C/c2ccccc2)SC1=S (configuration not stated),-6.3,-1.4,-5.7%,18.3%,1.0%,0.5%
Cc1cc(-c2onc(C)c2C(=O)Nc2ccc(C(F)(F)F)cc2)no1,26.8,11.4,-15.2%,4.3%,-0.1%,3.9%
CC(C)NC(=O)COC(=O)c1cc(=O)[nH]c2ccccc12,10.9,7.0,-16.8%,-1.3%,0.6%,3.3%
Cc1cccc(N2CCN(S(=O)(=O)c3cc(Cl)ccc3Cl)CC2)c1C,x,x,x,x,0.5%,5.1%
Cc1ccc(NC(=O)CCN2CCN(CCO)CC2)cc1C,x,x,x,x,-0.1%,0.0%
CCC1C(=O)CC2CCN3C(=O)CCC1C23 (configuration not stated),x,8.8,x,x,-4.5%,x
CC(C)(C=O)C1=CC(=O)c2ccccc2C1=O,-102.5*,-6.4,7.31µM*,13µM*,-10.5%,7.5%
COc1ccc(-c2csc(Nc3ccccc3)n2)cc1,-56.4*,u,10.4%,u,1.2%,5.6%
COC(=O)CSc1nnc(CNC(=O)c2ccccc2F)n1-c1ccc(F)cc1,-55.6*,-6.6,-1.0%,0.3%,-1.8%,-16.8%
CCCOc1c(Cl)cc(C(=O)Nc2ccc3c(c2)OCO3)cc1OCC,-56.2*,-0.3,-0.9%[9.22 µM],0.0%,-14.9%,-0.3%
COC(=O)c1c(NC(=O)/C=C/C(=O)O)sc(C)c1-c1ccc(C)cc1,-98.0*,-12.1,u,u,-21.8%,9.3%
CCC(=O)Nc1nc(-c2ccc3c(c2)OCCO3)cs1,u,-24.9,12.5%,5.7%,2.5%,1.5%
CCn1cc(CN2CCC(C(=O)Nc3cccc(-c4cccc(F)c4)c3)CC2)cn1,-9.3,-10.1,2.4%,0.4%,0.3%,-18.6%
Cc1ccc(Sc2ncnc3onc(C)c23)cc1,-15.8,-15.5,u,u,-22.2%,-5.3%
CC(C)C(=O)c1cn(CC(=O)NCc2ccco2)c2ccccc12,18.8,-4.9,u,-2.4%,7.9%,3.5%
Cc1ccc2ccc3cc(C(=O)Nc4ccc(C)c(F)c4)nc3c2[nH]1,x,x,x,x,12.6µM*,u

# Compound activity from PubChem BioAssay.
